{"source": "PubChem BioAssay (NCI)", "key": {"[1]": {"experiment": "NCI Yeast Anticancer Drug Screen. Data for the wt1 strain (AID 149);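 also: 0% = growth of vehicle-treated wt1 cultures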", "conditions": "S. cerevisiae wt1 strain (SPY 50644) growth inhibition, active compounds read high", "summary_of_the_method": "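The wt1 strain was treated with compounds, and growth was compared with vehicle-treated cultures to give inhibition.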"}, "[2]": {"experiment": "NCI Yeast Anticancer Drug Screen. Data for the rad50EPP+ strain (AID 151);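 also: 0% = growth of vehicle-treated control cultures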", "conditions": "S. cerevisiae rad50 mutant strain, active compounds read high", "summary_of_the_method": "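Read-out is yeast growth inhibition relative to vehicle; cells used were the rad50EPP+ strain.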"}, "[3]": {"experiment": "NCI Yeast Anticancer Drug Screen. Data for the mgt1 strain (AID 153)", "conditions": "S. cerevisiae mgt1 mutant growth inhibition, active compounds read high", "summary_of_the_method": "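Measured: inhibition of mgt1 yeast growth by compound, normalized to vehicle-treated cultures.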"}, "[4]": {"experiment": "NCI Yeast Anticancer Drug Screen. Data for the rad50 strain (AID 155);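 also: 0% = growth of vehicle-only cultures of the same strain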", "conditions": "S. cerevisiae rad50 strain growth inhibition, active compounds read high", "summary_of_the_method": "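Cells are treated with compound, grown, and their growth is then scored against vehicle-only cultures of the same repair-deficient yeast strain.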"}, "[5]": {"experiment": "NCI Yeast Anticancer Drug Screen. Data for the mec2-1 strain (AID 157)", "conditions": "S. cerevisiae mec2-1 strain, active compounds read high", "summary_of_the_method": "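Using mec2-1 yeast: add compound, measure growth, express inhibition versus vehicle-treated cultures.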"}, "[6]": {"experiment": "NCI Yeast Anticancer Drug Screen. Data for the sgs1 mgt1 strain (AID 161);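 also: 0% = growth of cultures given vehicle only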", "conditions": "S. cerevisiae sgs1 mgt1 strain, active compounds read high", "summary_of_the_method": "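Growth of a repair-deficient yeast mutant was monitored after compound treatment and expressed as inhibition relative to vehicle-treated cultures.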"}, "[7]": {"experiment": "NCI Yeast Anticancer Drug Screen. Data for the cln2 rad14 strain (AID 165);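 also: 0% = growth equal to vehicle treated cultures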", "conditions": "S. cerevisiae cln2 rad14 strain, active compounds read high", "summary_of_the_method": "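Yeast strain cln2 rad14, bearing defects in cell cycle control and DNA repair, serves as the test system; values reflect growth inhibition compared with vehicle.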"}, "[8]": {"experiment": "NCI Yeast Anticancer Drug Screen. Data for the bub3 strain (AID 167)", "conditions": "S. cerevisiae bub3 mutant strain, active compounds read high", "summary_of_the_method": "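Part of a panel of yeast mutants defective in DNA damage repair or cell cycle regulation. Each strain is grown with compound, and inhibition is calculated relative to solvent-treated cultures.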"}, "[9]": {"experiment": "NCI Yeast Anticancer Drug Screen. Data for the mlh1 strain (AID 171);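 also: 0% = growth of vehicle-treated control cultures of the same strain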", "conditions": "S. cerevisiae mlh1 strain growth inhibition, active compounds read high", "summary_of_the_method": "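A yeast strain with a defined genetic lesion serves as the test organism. Cultures receive compound or vehicle, and growth is measured.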"}, "[10]": {"experiment": "NCI Yeast Anticancer Drug Screen. Data for the sgs1 strain (AID 173);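 also: 0% = growth of vehicle-only control cultures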", "conditions": "S. cerevisiae sgs1 mutant, active compounds read high", "summary_of_the_method": "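A genetically defined yeast mutant is incubated with the test compound, and its growth is compared to that of the same strain given vehicle.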"}, "[11]": {"experiment": "NCI Yeast Anticancer Drug Screen. Data for the mlh1 rad18 strain (AID 175)", "conditions": "S. cerevisiae mlh1 rad18 strain growth inhibition, active compounds read high", "summary_of_the_method": "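Steps: expose repair-defective yeast to compound; measure growth; express inhibition against vehicle-treated controls.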"}, "[12]": {"experiment": "NCI Yeast Anticancer Drug Screen. Data for the rad18 strain (AID 177)", "conditions": "S. cerevisiae rad18 mutant growth inhibition, active compounds read high", "summary_of_the_method": "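Measured value is growth inhibition of a yeast strain bearing a DNA repair alteration, referenced to vehicle-treated cells.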"}, "[13]": {"conditions": "at 5.0 µM (retest, dose inferred, filed as 0.5)"}, "[14]": {"conditions": "at 50.0 µM (retest, dose inferred, filed as 5.0)"}}, "note": "About 79,000 compounds went through this panel and 15% of them were active in at least one assay; those are over-represented in the sample as a whole. A number with no mark means an inactive call. Active and inactive are the calls of the source. Rule as the data show it: active = growth inhibition above about 70%; inactive = the rest.", "data": [{"smiles": "O=C1c2ccccc2C2CCC1c1ccccc12", "note": "(stereo not drawn)", "values": [{"measurement": "growth inhibition", "setting": "[1]; at 1.2 µM", "result": -12, "unit": "%"}, {"measurement": "growth inhibition", "setting": "[1]; at 3.7 µM", "result": -14, "unit": "%"}, {"measurement": "growth inhibition", "setting": "[1]; at 11.0 µM", "result": -13, "unit": "%"}, {"measurement": "growth inhibition", "setting": "[1]; at 33.0 µM", "result": -6, "unit": "%"}, {"measurement": "growth inhibition", "setting": "[1]; at 100.0 µM", "result": "97% (active)"}, {"measurement": "growth inhibition", "setting": "[2]; at 1.2 µM", "result": 1, "unit": "%"}, {"measurement": "growth inhibition", "setting": "[2]; at 3.7 µM", "result": -4, "unit": "%"}, {"measurement": "growth inhibition", "setting": "[2]; at 11.0 µM", "result": -2, "unit": "%"}, {"measurement": "growth inhibition", "setting": "[2]; at 33.0 µM", "result": 50, "unit": "%"}, {"measurement": "growth inhibition", "setting": "[2]; at 100.0 µM", "result": 68, "unit": "%"}, {"measurement": "growth inhibition", "setting": "[3]; at 1.2 µM", "result": -12, "unit": "%"}, {"measurement": "growth inhibition", "setting": "[3]; at 3.7 µM", "result": 6, "unit": "%"}, {"measurement": "growth inhibition", "setting": "[3]; at 11.0 µM", "result": 5, "unit": "%"}, {"measurement": "growth inhibition", "setting": "[3]; at 33.0 µM", "result": 17, "unit": "%"}, {"measurement": "growth inhibition", "setting": "[3]; at 100.0 µM", "result": "97% (active)"}, {"measurement": "growth inhibition", "setting": "[4]; at 1.2 µM", "result": -19, "unit": "%"}, {"measurement": "growth inhibition", "setting": "[4]; at 3.7 µM", "result": -5, "unit": "%"}, {"measurement": "growth inhibition", "setting": "[4]; [13]", "result": 0, "unit": "%"}, {"measurement": "growth inhibition", "setting": "[4]; at 11.0 µM", "result": 3, "unit": "%"}, {"measurement": "growth inhibition", "setting": "[4]; at 33.0 µM", "result": 20, "unit": "%"}, {"measurement": "growth inhibition", "setting": "[4]; [14]", "result": -29, "unit": "%"}, {"measurement": "growth inhibition", "setting": "[4]; at 50.0 µM", "result": 62.9, "unit": "%"}, {"measurement": "growth inhibition", "setting": "[4]; at 100.0 µM", "result": "94% (active)"}, {"measurement": "growth inhibition", "setting": "[5]; at 1.2 µM", "result": -24, "unit": "%"}, {"measurement": "growth inhibition", "setting": "[5]; at 3.7 µM", "result": -14, "unit": "%"}, {"measurement": "growth inhibition", "setting": "[5]; [13]", "result": -6, "unit": "%"}, {"measurement": "growth inhibition", "setting": "[5]; at 11.0 µM", "result": 3, "unit": "%"}, {"measurement": "growth inhibition", "setting": "[5]; at 33.0 µM", "result": 12, "unit": "%"}, {"measurement": "growth inhibition", "setting": "[5]; [14]", "result": -19, "unit": "%"}, {"measurement": "growth inhibition", "setting": "[5]; at 50.0 µM", "result": -6.1, "unit": "%"}, {"measurement": "growth inhibition", "setting": "[5]; at 100.0 µM", "result": "98% (active)"}, {"measurement": "growth inhibition", "setting": "[6]; [13]", "result": -15, "unit": "%"}, {"measurement": "growth inhibition", "setting": "[6]; [14]", "result": -7, "unit": "%"}, {"measurement": "growth inhibition", "setting": "[6]; at 50.0 µM", "result": 9.45, "unit": "%"}, {"measurement": "growth inhibition", "setting": "[7]; [13]", "result": -19, "unit": "%"}, {"measurement": "growth inhibition", "setting": "[7]; [14]", "result": 13, "unit": "%"}, {"measurement": "growth inhibition", "setting": "[7]; at 50.0 µM", "result": 18.3, "unit": "%"}, {"measurement": "growth inhibition", "setting": "[8]; at 1.2 µM", "result": -22, "unit": "%"}, {"measurement": "growth inhibition", "setting": "[8]; at 3.7 µM", "result": -30, "unit": "%"}, {"measurement": "growth inhibition", "setting": "[8]; [13]", "result": -32, "unit": "%"}, {"measurement": "growth inhibition", "setting": "[8]; at 11.0 µM", "result": -33, "unit": "%"}, {"measurement": "growth inhibition", "setting": "[8]; at 33.0 µM", "result": 33, "unit": "%"}, {"measurement": "growth inhibition", "setting": "[8]; [14]", "result": "89% (active)"}, {"measurement": "growth inhibition", "setting": "[8]; at 50.0 µM", "result": 7.05, "unit": "%"}, {"measurement": "growth inhibition", "setting": "[8]; at 100.0 µM", "result": "97% (active)"}, {"measurement": "growth inhibition", "setting": "[9]; at 1.2 µM", "result": -3, "unit": "%"}, {"measurement": "growth inhibition", "setting": "[9]; at 3.7 µM", "result": 6, "unit": "%"}, {"measurement": "growth inhibition", "setting": "[9]; at 11.0 µM", "result": 14, "unit": "%"}, {"measurement": "growth inhibition", "setting": "[9]; at 33.0 µM", "result": 28, "unit": "%"}, {"measurement": "growth inhibition", "setting": "[9]; at 100.0 µM", "result": "94% (active)"}, {"measurement": "growth inhibition", "setting": "[10]; at 1.2 µM", "result": -12, "unit": "%"}, {"measurement": "growth inhibition", "setting": "[10]; at 3.7 µM", "result": -18, "unit": "%"}, {"measurement": "growth inhibition", "setting": "[10]; at 11.0 µM", "result": -18, "unit": "%"}, {"measurement": "growth inhibition", "setting": "[10]; at 33.0 µM", "result": 18, "unit": "%"}, {"measurement": "growth inhibition", "setting": "[10]; at 100.0 µM", "result": "96% (active)"}, {"measurement": "growth inhibition", "setting": "[11]; [13]", "result": -45, "unit": "%"}, {"measurement": "growth inhibition", "setting": "[11]; [14]", "result": 26, "unit": "%"}, {"measurement": "growth inhibition", "setting": "[11]; at 50.0 µM", "result": 10.6, "unit": "%"}, {"measurement": "growth inhibition", "setting": "[12]; at 1.2 µM", "result": -40, "unit": "%"}, {"measurement": "growth inhibition", "setting": "[12]; at 3.7 µM", "result": -30, "unit": "%"}, {"measurement": "growth inhibition", "setting": "[12]; at 11.0 µM", "result": -38, "unit": "%"}, {"measurement": "growth inhibition", "setting": "[12]; at 33.0 µM", "result": -26, "unit": "%"}, {"measurement": "growth inhibition", "setting": "[12]; at 100.0 µM", "result": "96% (active)"}]}]}
